SMILES strings stand for the structures. The whole screen tested about 190,000 compounds, of which about 6,900 (3.6%) were called active. For the sample, actives were picked, then their nearest neighbours and some compounds at random. Values without a mark were called inactive. Cut-off read from the data, not from the text of the source: active = inhibition above about 50%; inactive = the rest.

The assay deals with Huntingtin (Homo sapiens) (UniProt P42858). The experiment in a line: mutant huntingtin-calmodulin interaction inhibitors – biochemical, AlphaScreen, primary screen (AID 1671202).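 Note: 0% = both proteins with DMSO and 100% = one protein alone.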 Conditions: AlphaScreen His-mHTT/GST-CaM binding, luminescence; at 15 µM, stronger effect = higher value.
Chain of Huntingtin (Homo sapiens) (P42858 whole entry, looked up, stated change not applied): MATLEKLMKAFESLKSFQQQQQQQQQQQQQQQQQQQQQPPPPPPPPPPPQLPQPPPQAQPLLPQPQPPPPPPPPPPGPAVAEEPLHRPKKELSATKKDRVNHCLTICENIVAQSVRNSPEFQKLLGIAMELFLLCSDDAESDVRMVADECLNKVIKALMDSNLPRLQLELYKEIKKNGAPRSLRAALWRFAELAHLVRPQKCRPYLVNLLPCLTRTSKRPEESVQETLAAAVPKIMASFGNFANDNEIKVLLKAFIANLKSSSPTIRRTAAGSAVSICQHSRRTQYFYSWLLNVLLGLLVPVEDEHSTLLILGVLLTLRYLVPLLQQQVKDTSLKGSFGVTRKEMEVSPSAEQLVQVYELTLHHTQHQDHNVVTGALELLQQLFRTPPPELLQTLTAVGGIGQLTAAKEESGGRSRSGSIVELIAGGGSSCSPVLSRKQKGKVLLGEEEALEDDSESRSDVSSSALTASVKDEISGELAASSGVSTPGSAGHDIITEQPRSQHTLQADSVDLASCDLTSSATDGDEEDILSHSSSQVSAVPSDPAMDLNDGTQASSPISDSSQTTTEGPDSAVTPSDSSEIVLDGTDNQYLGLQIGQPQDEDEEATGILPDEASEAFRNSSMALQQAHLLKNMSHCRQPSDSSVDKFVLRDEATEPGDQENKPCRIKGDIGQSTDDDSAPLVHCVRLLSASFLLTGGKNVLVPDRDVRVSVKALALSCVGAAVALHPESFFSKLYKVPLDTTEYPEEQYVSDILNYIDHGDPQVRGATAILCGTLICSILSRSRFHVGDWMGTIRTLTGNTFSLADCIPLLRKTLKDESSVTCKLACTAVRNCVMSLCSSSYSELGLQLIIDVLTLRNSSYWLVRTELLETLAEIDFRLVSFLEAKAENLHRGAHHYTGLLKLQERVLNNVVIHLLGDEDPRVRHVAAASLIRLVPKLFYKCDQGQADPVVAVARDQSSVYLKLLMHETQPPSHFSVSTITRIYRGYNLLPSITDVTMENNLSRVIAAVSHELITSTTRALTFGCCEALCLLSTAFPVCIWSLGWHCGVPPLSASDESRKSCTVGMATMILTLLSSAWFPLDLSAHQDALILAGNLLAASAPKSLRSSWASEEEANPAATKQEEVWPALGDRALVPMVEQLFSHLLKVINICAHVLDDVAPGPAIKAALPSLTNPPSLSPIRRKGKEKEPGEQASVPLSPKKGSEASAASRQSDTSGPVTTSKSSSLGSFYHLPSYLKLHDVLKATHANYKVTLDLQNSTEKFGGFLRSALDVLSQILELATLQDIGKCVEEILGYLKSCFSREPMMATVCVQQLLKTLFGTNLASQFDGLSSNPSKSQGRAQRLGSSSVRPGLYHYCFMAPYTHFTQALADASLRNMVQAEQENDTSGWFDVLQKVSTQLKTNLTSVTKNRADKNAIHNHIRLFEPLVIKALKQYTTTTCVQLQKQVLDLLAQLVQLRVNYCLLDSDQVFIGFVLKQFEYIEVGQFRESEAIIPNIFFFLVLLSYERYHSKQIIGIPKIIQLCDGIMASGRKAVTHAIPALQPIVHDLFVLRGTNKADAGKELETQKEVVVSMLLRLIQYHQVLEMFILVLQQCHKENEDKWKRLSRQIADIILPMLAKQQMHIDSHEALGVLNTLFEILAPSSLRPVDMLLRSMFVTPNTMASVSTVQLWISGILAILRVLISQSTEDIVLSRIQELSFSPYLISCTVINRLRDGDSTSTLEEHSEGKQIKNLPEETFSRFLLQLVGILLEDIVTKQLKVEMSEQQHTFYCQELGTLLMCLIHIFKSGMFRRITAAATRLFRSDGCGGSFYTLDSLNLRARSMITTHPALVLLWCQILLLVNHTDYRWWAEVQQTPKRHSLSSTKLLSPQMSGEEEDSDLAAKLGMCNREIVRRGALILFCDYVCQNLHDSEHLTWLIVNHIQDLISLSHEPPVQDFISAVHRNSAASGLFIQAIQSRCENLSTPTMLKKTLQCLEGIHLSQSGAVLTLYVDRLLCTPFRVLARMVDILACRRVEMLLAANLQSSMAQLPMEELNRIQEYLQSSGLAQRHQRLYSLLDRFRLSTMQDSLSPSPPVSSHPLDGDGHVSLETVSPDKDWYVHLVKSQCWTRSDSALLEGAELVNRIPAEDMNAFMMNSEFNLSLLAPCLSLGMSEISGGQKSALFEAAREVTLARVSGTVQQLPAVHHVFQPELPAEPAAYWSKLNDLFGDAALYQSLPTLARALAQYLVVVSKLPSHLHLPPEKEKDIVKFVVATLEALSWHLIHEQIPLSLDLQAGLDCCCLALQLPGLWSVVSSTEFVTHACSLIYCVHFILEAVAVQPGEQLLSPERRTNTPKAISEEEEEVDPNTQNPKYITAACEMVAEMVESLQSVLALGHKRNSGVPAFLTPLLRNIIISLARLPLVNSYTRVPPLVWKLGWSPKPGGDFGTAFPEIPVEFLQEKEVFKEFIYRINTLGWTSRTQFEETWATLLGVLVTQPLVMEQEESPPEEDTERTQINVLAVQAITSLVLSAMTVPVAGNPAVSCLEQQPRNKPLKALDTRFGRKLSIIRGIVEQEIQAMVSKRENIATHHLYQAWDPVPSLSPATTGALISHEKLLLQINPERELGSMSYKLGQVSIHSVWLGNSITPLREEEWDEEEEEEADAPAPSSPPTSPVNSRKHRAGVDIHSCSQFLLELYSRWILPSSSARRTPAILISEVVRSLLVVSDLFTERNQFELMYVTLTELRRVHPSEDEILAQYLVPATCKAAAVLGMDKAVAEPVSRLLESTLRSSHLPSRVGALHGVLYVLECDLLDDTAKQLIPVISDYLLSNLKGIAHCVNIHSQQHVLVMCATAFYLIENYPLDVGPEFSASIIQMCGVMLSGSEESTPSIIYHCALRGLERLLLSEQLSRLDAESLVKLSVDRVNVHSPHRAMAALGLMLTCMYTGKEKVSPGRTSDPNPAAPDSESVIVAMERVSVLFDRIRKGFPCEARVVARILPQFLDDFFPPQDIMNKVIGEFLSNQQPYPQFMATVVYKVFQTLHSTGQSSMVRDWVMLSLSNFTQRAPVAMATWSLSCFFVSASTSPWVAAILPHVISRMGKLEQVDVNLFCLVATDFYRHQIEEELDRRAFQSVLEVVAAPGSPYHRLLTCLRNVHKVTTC
`O=C(Nc1nnc(SCc2ccc(C(F)(F)F)cc2)s1)c1cccs1`: the inhibition was -13.3%. As for `Cc1cc(C)cc(N2C(=O)C(N3C(=O)c4ccccc4C3=O)C2c2ccc(F)cc2)c1` (centres undefined), the inhibition is 3%.

On to `COc1cccc(CN2COc3ccc4c(c3C2)OC(=Cc2ccc(OC)c(OC)c2OC)C4=O)c1`, for which the inhibition is 35.7%. The same measure for `O=C(Nc1ccc(Cl)cc1)c1cc2n(n1)C(C(F)(F)F)CC(c1cccs1)N2` (centres undefined): -2%; for `COc1ccc(C2NC(c3ccc(OC)c(OC)c3)C(C)C(=O)C2C)cc1OC` (centres undefined): 10%.

`O=S(=O)(c1cccs1)N(c1ccccc1)C(F)F`: the inhibition was -18.8%. As for `COc1ccc(C2CC(c3ccccc3)=NN2C(=O)c2ccc(Br)o2)cc1` (centres undefined), the inhibition is -1%.

As for `COc1ccc(C2CC(c3ccc(C)cc3)Nc3nc(N)nn32)cc1` (centres undefined), the inhibition is 11.1%.

As to `COCCCNC(=O)c1cnn2c(C(F)(F)F)cc(-c3cccs3)nc12`, the inhibition is 10%. Then `O=C(Nc1ccc(N2CCCCC2)nc1)C1CC1`, with -1%. The same measure for `CCOc1cc(/C=C2\NC(=O)NC2=O)cc(Cl)c1OCc1ccc([N+](=O)[O-])cc1`: 74% (active); for `O=C1CSC(c2ccc(F)cc2)N1c1ccc(Br)cc1` (centres undefined): -18%. The same measure for `O=C(Cc1ccccc1)Nc1ccc(C(=O)Nc2ccc(Cl)cc2Cl)cc1`: -3.3%.

In the case of `COc1cc(Nc2ncc3c(n2)CCN(Cc2cc(OC)ccc2OC)C3)cc(OC)c1`, the inhibition was 76.3% (active). For the compound `Cc1ccc(OCC(O)CN2CCCC2)cc1C` (centres undefined), the inhibition is 1.8%. As to `COc1ccccc1CCC(=O)N1CCCn2nc(-c3cccc(C)c3)cc2C1`, the inhibition was 68.3% (active). The same measure for `Brc1ccc2c(c1)CCCN2`: 10%; for `CCCn1cnc2c1c(=O)n(CC)c(=O)n2-c1ccc(C)cc1`: 0.6%; for `CC(=O)Nc1cccc(N=Cc2ccc(Cl)cc2Cl)c1`: -2%. For the compound `O=C(Nc1c2c(nn1-c1ccc(Cl)cc1)CSC2)c1cccc([N+](=O)[O-])c1`, the inhibition is -9%. `COc1cccc(C2CC(c3cccc(Cl)c3)n3nc(N)nc3N2)c1` (centres undefined): the inhibition was 30.3%. As for `Cc1c(C(=O)N2CCN(C)CC2)c(CC(C)C)nn1-c1ccc(Cl)c(Cl)c1`, the inhibition is 94.8% (active). Consider `CCn1c(N2CCCC(C(=O)NCc3cccc(C)c3)C2)cc(=O)n(C)c1=O` (centres undefined), for which the inhibition was 7.32%. `Cc1cccc(-n2nc3c(c2NC(=O)c2c(F)cccc2F)CSC3)c1C`: the inhibition was 5%. The same measure for `N#CC1=C(N)Oc2c(c(=O)[nH]c3ccccc23)C1c1cccs1` (centres undefined): 8%; for `COCCN=C1Nc2ccccc2NC12CCCN(C(=O)c1cccc(Cl)c1)C2` (centres undefined): 65.7% (active); for `CC(C)N(c1snnc1N)C(C)C`: -2.94%. Regarding `COc1ccc(C=CC(=O)NCCN2CCn3cc(OC)c(=O)cc3C2=O)cc1OC`, the inhibition was -2.5%. The same measure for `COc1ccccc1C(=O)N1CCc2c(nc3cc(-c4ccccc4Cl)[nH]n3c2=O)C1`: 63.9% (active). On to `COc1ccc(-c2csc(=Nc3ccccc3)n2C)cc1`, for which the inhibition is 29%.

As for `O=C(CNc1ccccc1-c1nc2ccccc2[nH]c1=O)NC1CCCCCCC1`, the inhibition is -7%. The same measure for `Cc1cccc(CSC2=NCCN2C(=O)Cc2ccc(F)cc2)c1`: -24%; for `CCCN1CCN(C(=O)c2cccc(C3CCCN(C(=O)NCC)C3)c2)CC1` (centres undefined): 10.7%. The same measure for `COc1ccc(C2=NOC(C(=O)N3CCN(c4ccccc4)CC3)C2)cc1` (centres undefined): -6.03%. With `Cc1cccc(-c2nc(C3CCN(C(=O)Cc4ccccc4Br)CC3)no2)c1`, the inhibition is -7.4%. As for `COc1ccccc1CC(=O)N1CCc2c(nc3cc(-c4ccccc4Cl)[nH]n3c2=O)C1`, the inhibition was 53% (active). As to `O=C1CC[C@@]23CCCN2C(=O)CCC[C@H]3[C@H]1Cc1ccccc1`, the inhibition was 1.2%. As for `O=C(NCC(c1cccs1)N1CCOCC1)C(=O)Nc1ccon1` (centres undefined), the inhibition is -10.7%. The same measure for `COc1ccc(/C=C2\N=C(c3cccc(Br)c3)OC2=O)cc1`: -5%; for `COCCN=C1Nc2ccccc2NC12CCCN(C(=O)Cc1cccs1)C2` (centres undefined): 63% (active); for `CCNC(=O)C1Cc2ccc(OC)cc2N2CCN(c3ccccc3OC)CC12` (centres undefined): 47%. Then `CCOc1ccc(CN2CCCC2c2c(C)noc2CC)cc1` (centres undefined), with -51.7%. On to `COCCN=C1Nc2ccccc2NC12CCCN(C(=O)CSc1ccccc1)C2` (centres undefined), for which the inhibition was 76.2% (active). Regarding `O=C(CCCn1c2ccccc2c(=O)c2ccccc21)Nc1ccc(C(F)(F)F)cn1`, the inhibition was 23%.

On to `CC(=O)Nc1ccc(N/C=C(\C#N)c2nc(-c3ccccc3)cs2)cc1`, for which the inhibition is 4%. Regarding `CC1=C(C#N)C(=O)NC(=O)/C1=C\c1ccc(-c2cccc(Cl)c2)o1`, the inhibition was 37%. Then `CCCNc1cc(N2CCCC(CCC(=O)Nc3cccc(C)c3C)C2)ncn1` (centres undefined), with -0.7%.

In the case of `Cc1ccc(Cc2c(C)nc(C)nc2N2CCN(C(=O)c3ccccc3)CC2)cc1`, the inhibition was 11.3%. Turning to `CC(C)NC(=O)N1CCc2[nH]cnc2C1c1ccccn1` (centres undefined), the inhibition is 83.5% (active). Then `COc1ccc(NC(=O)C2CCN(c3cnn(C)c(=O)c3)CC2)c(OC)c1`, with 36.1%. Turning to `CCN(CC)S(=O)(=O)c1ccc2oc(C(=O)NCC3CCCO3)c(C)c2c1` (centres undefined), the inhibition was 6%. The same measure for `CCOc1ccc(-n2nc(C(=O)Nc3ccc(F)cc3)c3ccccc3c2=O)cc1`: -5%; for `Cc1cc(SCC(=O)NCc2ccc3c(c2)OCO3)nc2ccccc12`: -10.7%; for `O=C(CC1COc2ccccc2NC1=O)Nc1ccc(C(F)(F)F)cc1` (centres undefined): -6.9%. For the compound `O=[N+]([O-])c1ccccc1/C=C/CN1CCN(C/C=C/c2ccccc2)CC1`, the inhibition was 75.3% (active). Then `Cc1nn(-c2ccccc2)c(C)c1N1CCN(C(=O)c2cc(-c3ccccc3)n[nH]2)CC1`, with 98.9% (active). Then `CC(=O)N1c2ccccc2NC2=C(C(=O)CC(C)(C)C2)C1c1ccc(N(C)C)cc1` (centres undefined), with 29.3%; and `COc1ccc(-c2c(C)cc3oc(=O)cc(-c4ccccc4)c3c2C)cc1F`, with -2.4%. The same measure for `COc1cccc(C=C2Oc3c(ccc(O)c3CN3CC4CC(C3)c3cccc(=O)n3C4)C2=O)c1` (centres undefined): 32.3%; for `COc1ccc(S(=O)(=O)NCCC2CCN(C(=O)c3ccccc3)CC2)cc1OC`: 30.3%; for `c1ccc(-c2nnc(N3CCOCC3)c3ccccc23)cc1`: -4.1%. Take `Cc1cccc(NC(=O)C2CCN(C(=O)c3ccc(F)cc3)CC2)c1`: the inhibition is -0.6%. Then `COc1ccc(C2=NC3(CCN(CC(=O)NCc4ccc(C)cc4)CC3)NC2=O)cc1`, with 18.4%. Then `CCNc1cc(Nc2ccccc2)c2c3c(onc13)-c1ccccc1C2=O`, with 100% (active).

These data come from PubChem BioAssay AID1671202 (University of Kansas High Throughput Screening Laboratory, 2021).
